PubChem BioAssay (Tox21)
Results filed as inconclusive are left out. Entries that show only a call come without a potency. The source made the active and inactive calls. Calls follow the shape of the dose curve; as a rule, active = well fitted cell-killing curve with a large enough effect in the repeat runs; inconclusive = weak or mixed curves, or effect the other way; inactive = flat fitted curve, though single readings scatter.

test: qHTS assay to identify small molecule antagonists of the estrogen receptor alpha (ER-alpha) signaling pathway using the BG1 cell line - cell viability counter screen (AID 743081); conditions: BG1Luc4E2 viability, CellTiter-Fluor, 22 h; series mostly up to 70.3 µM;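 also: compound given together with 17beta-estradiol as the ER stimulus; nearly all actives have a fitted effect of over 45% in size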
Potency is read from the fitted curve at half-maximal effect.

Structure (SMILES) | Potency
CN[C@@H]1CCc2[nH]c3ccc(C(N)=O)cc3c2C1 | inactive
FC(F)(F)C(F)(F)C(F)(F)C(F)(F)C(F)(F)C(F)(F)F | inactive
Nc1ncnc2c1ncn2CCOCP(=O)(O)O | inactive
CCCCCCCCCCCCCCCC(=O)OC[C@@H](NC(=O)C(Cl)Cl)[C@H](O)c1ccc([N+](=O)[O-])cc1 | inactive
C/C(=C(\CCOC(=O)c1ccccc1)SS/C(CCOC(=O)c1ccccc1)=C(/C)N(C=O)Cc1cnc(C)nc1N)N(C=O)Cc1cnc(C)nc1N | inactive
CCOC(=O)[C@H](CCc1ccccc1)N[C@@H](C)C(=O)N1CC2(C[C@H]1C(=O)O)SCCS2 | inactive
CC(=O)N=c1sc(S(N)(=O)=O)nn1C | inactive
CN1[C@@H]2CCC[C@H]1CC(NC(=O)c1nn(C)c3ccccc13)C2 (stereo partly drawn) | inactive
O=C(O[C@H]1CN2CCC1CC2)N1CCc2ccccc2[C@@H]1c1ccccc1 | inactive
CCC[C@@]1(CCc2ccccc2)CC(O)=C([C@H](CC)c2cccc(NS(=O)(=O)c3ccc(C(F)(F)F)cn3)c2)C(=O)O1 | inactive
COC1=C(C(=O)O)N2C(=O)[C@@H](NC(=O)[C@H](N)C3=CCC=CC3)[C@H]2SC1 | inactive
CCCCCCCCCCCCCCCCCC(=O)[O][Al] | inactive
CCNC(=O)[C@@H]1CCCN1C(=O)[C@H](CCCN=C(N)N)NC(=O)[C@H](CC(C)C)NC(=O)[C@@H](Cc1c[nH]c2ccccc12)NC(=O)[C@H](Cc1ccc(O)cc1)NC(=O)[C@H](CO)NC(=O)[C@H](Cc1c[nH]c2ccccc12)NC(=O)[C@H](Cc1cnc[nH]1)NC(=O)[C@@H]1CCC(=O)N1 | 10.6 µM (active)
